Data: PubChem BioAssay (NCI)
Compounds without any hit were thinned out: in the full panel of roughly 83,000, 20% have a hit.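 Assay: single dose, 48 h. Readout: percent growth (0 = no net growth; negative = cell death). Active: <10.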 Activity calls are given as the source filed them.

Legend:
Test in all cases: NCI-60 one-dose screen, 48 h (100 = growth as untreated, 0 = no growth, -100 = all killed)
Conditions in all cases: 10 µM unless noted
NCI-H23 lung = system: NCI-H23 lung
NCI-H226 lung = system: NCI-H226 lung
NCI-H322M lung = system: NCI-H322M lung
HOP-62 NSCLC = system: HOP-62 NSCLC
NCI-H460 lung = system: NCI-H460 lung
HOP-92 NSCLC = system: HOP-92 NSCLC
NCI-H522 lung = system: NCI-H522 lung
A549/ATCC NSCLC = system: A549/ATCC NSCLC
COLO 205 colon = system: COLO 205 colon
786-0 renal = system: 786-0 renal

Measured: growth

CNC(=O)c1cc(Oc2ccc3nc(NC(=O)Nc4ccc(CN5CCOCC5)c(C(F)(F)F)c4)sc3c2)ccn1
active: NCI-H23 lung -4.08% | NCI-H460 lung 9.7% | HOP-92 NSCLC -7.77%
inactive: NCI-H226 lung 17.3% | NCI-H322M lung 49.6% | HOP-62 NSCLC 44.6% | NCI-H522 lung 22.4% | A549/ATCC NSCLC 20.9% | COLO 205 colon 21%

CCOC(=O)C(=Cc1ccccc1F)C(=O)OCC
inactive: NCI-H23 lung 99.2% | NCI-H226 lung 96.1% | NCI-H322M lung 94% | HOP-62 NSCLC 137% | NCI-H460 lung 105% | HOP-92 NSCLC 103% | NCI-H522 lung 65.2% | A549/ATCC NSCLC 90.3% | 786-0 renal 104% | COLO 205 colon 115%

c1c2c(cc3c1OCO3)Cc1cc3c(cc1Cc1cc4c(cc1C2)OCO4)OCO3
inactive: NCI-H23 lung 109% | NCI-H226 lung 105% | NCI-H322M lung 109% | HOP-62 NSCLC 109% | NCI-H460 lung 104% | HOP-92 NSCLC 96.7% | NCI-H522 lung 94.2% | 786-0 renal 110% | COLO 205 colon 114%

O=C(/C=C\c1cccc([N+](=O)[O-])c1)c1ccccc1
inactive: NCI-H23 lung 81.3% | NCI-H226 lung 70.3% | NCI-H322M lung 96.1% | HOP-62 NSCLC 90.8% | NCI-H460 lung 87.7% | A549/ATCC NSCLC 92.9% | 786-0 renal 13.2%
active: HOP-92 NSCLC -27% | NCI-H522 lung -5.55% | COLO 205 colon -71%

CCCCCCCCCc1cc(CN2CCCCC2)c(O)c(CN2CCCCC2)c1
inactive: NCI-H23 lung 39.4% | NCI-H226 lung 75.9% | NCI-H322M lung 88.4% | HOP-62 NSCLC 78.4% | NCI-H460 lung 49.1% | HOP-92 NSCLC 12.7% | NCI-H522 lung 49.2% | A549/ATCC NSCLC 61.9% | COLO 205 colon 64.3%

COc1ccc(-c2cc(-c3cccnc3)nc3sc4c(=O)n(-c5ccc(C)cc5)cnc4c23)cc1OC
inactive: NCI-H23 lung 95.7% | NCI-H226 lung 93.3% | NCI-H322M lung 92.4% | HOP-62 NSCLC 98.4% | NCI-H460 lung 101% | HOP-92 NSCLC 63.6% | NCI-H522 lung 99.8% | A549/ATCC NSCLC 103% | COLO 205 colon 97.6%

OCC1C2C=CC(C2)C1CO (configuration not stated)
inactive: NCI-H23 lung 108% | NCI-H226 lung 109% | NCI-H322M lung 114% | HOP-62 NSCLC 90.9% | NCI-H460 lung 121% | HOP-92 NSCLC 60.5% | NCI-H522 lung 97% | A549/ATCC NSCLC 89% | 786-0 renal 101% | COLO 205 colon 191%

O=C(/C=C/c1ccc(Cl)cc1)c1ccc(O)c(CN2CCN(c3cc4c(cc3F)c(=O)c(C(=O)O)cn4C3CC3)CC2)c1
inactive: NCI-H23 lung 51.7% | NCI-H226 lung 67.3% | NCI-H322M lung 72.8% | HOP-62 NSCLC 49.8% | NCI-H460 lung 70.7% | HOP-92 NSCLC 40.8% | NCI-H522 lung 45.2% | 786-0 renal 55.1% | COLO 205 colon 136%

O=C(NCc1cccc(C(F)(F)F)c1)[C@H](CCC(=O)N1CCN(C2CCCCC2)CC1)N1C(=O)[C@@H](N2C(=O)OC[C@@H]2c2ccccc2)[C@H]1/C(Cl)=C/c1ccccc1
inactive: NCI-H23 lung 68.4% | NCI-H226 lung 73.2% | NCI-H322M lung 36.4% | HOP-62 NSCLC 55.6% | NCI-H460 lung 47.8% | HOP-92 NSCLC 32.6% | NCI-H522 lung 33.7% | 786-0 renal 49.9% | COLO 205 colon 40.7%

Cc1ccc(-c2nc(/C=N/Nc3cc(C)nc4ccc(Br)cc34)c(C)o2)cc1
inactive: NCI-H23 lung 79.2% | NCI-H226 lung 86.6% | HOP-62 NSCLC 97.7% | HOP-92 NSCLC 18.9%
active: NCI-H322M lung -36.8% | NCI-H460 lung -81% | NCI-H522 lung -67.1% | 786-0 renal -67% | COLO 205 colon -68.6%

O=c1c2cccc3c(Nc4ccccn4)ccc(c32)c2nc3ccccc3n12
inactive: NCI-H23 lung 60.6% | NCI-H226 lung 69.7% | NCI-H322M lung 74.5% | HOP-62 NSCLC 67.8% | NCI-H460 lung 52.7% | HOP-92 NSCLC 54.9% | NCI-H522 lung 56.6% | A549/ATCC NSCLC 70.9% | 786-0 renal 88.4% | COLO 205 colon 71%

CCN(CC)Cc1cc(Nc2c3ccccc3nc3cc(Cl)ccc23)ccc1O
active: NCI-H23 lung -82.6% | NCI-H226 lung -47.5% | NCI-H322M lung -40.9% | HOP-62 NSCLC -65.2% | NCI-H460 lung -73.6% | HOP-92 NSCLC -33.1% | NCI-H522 lung -80.8% | 786-0 renal -55.1% | COLO 205 colon -100%
